# From PubChem
# Most compounds without a hit are left out; they make up all but 0.35% or so of the library.
# Epigenetic reg = regulators of epigenetic silencing causing reporter derepression in mouse cells. AID 1865. Potency, µM (doses to about 53.9 µM), usual class: activators. murine LDR cells, GFP reporter derepression, 30 h. hit rate 0.2% among 280,000; further: nearly all actives have a fitted effect of over 60% in size
#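 In this reporter-derepression format, murine cells bearing a silenced integrated CMV-GFP locus incubate with test compound (30 h, 37 C), then are washed and imaged; fluorescent objects of 20–120 um count as induced cells.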
# Glioma ERSR ind = ER stress response induction in glioma. U87-MG GRP78 promoter luciferase reporter, 16 h. Potency, µM, actives largely listed as activators. hit rate 0.02% among 420,000; further: series mostly up to about 76 µM; nearly all actives have a fitted effect of over 35% in size
#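 ERSR induction read as luciferase luminescence (Bright-Glo, 10 min at room temperature) in stably transfected human U87-MG glioma cells exposed to compounds for 16 h, using GRP78 as sensor.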
# Vif-APOBEC3G blk = inhibitors of Vif-APOBEC3G interaction; hit rate 0.076% among 410,000; HeLa A3G-eYFP + Vif (tagged APOBEC3G with the HIV-1 protein that degrades it), YFP fluorescence, overnight; Potency, µM (doses to about 46.1 µM), hits mostly inhibitors; further: nearly all actives have a fitted effect of over 60% in size
# Target sequence (Q9HC16 whole entry, looked up): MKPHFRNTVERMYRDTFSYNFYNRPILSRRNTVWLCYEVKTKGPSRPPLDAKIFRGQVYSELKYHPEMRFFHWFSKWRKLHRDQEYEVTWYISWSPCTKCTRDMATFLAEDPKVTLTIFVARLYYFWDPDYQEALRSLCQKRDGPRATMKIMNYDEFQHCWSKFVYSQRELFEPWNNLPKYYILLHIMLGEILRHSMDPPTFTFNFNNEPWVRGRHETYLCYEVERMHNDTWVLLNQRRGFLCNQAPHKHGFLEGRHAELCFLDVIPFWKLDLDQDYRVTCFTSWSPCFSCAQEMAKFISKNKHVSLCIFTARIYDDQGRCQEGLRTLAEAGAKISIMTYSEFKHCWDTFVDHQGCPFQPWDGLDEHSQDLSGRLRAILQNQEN
#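 Read-out is eYFP fluorescence (Ex 488/Em 500-530) from Vif-expressing HeLa A3G-eYFP cells; more signal means A3G escaped Vif-mediated degradation. Cells plated overnight, compound pinned in, incubated overnight at 37 deg C.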
# Vif-A3F inh = blocks the Vif interaction with APOBEC3F; hit rate 0.2% among 390,000; Potency, µM (titrated, usually from 46.1 µM); HeLa A3F-eYFP + Vif (tagged APOBEC3F with the HIV-1 protein that degrades it), YFP fluorescence increase; further: nearly all actives have a fitted effect of over 65% in size
#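 HeLa cells stably expressing Vif plus C-terminally eYFP-tagged A3F were seeded, incubated overnight at 37 deg C, dosed with compound, incubated overnight again at 37 deg C. Yellow fluorescence (Ex 488/Em 500-530) reported blocked Vif-mediated A3F-eYFP degradation.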
# Numbers stand for hits; n = inactive; u = inconclusive; x = no result shown; ! = not active in a repeat; [ ] = another dose, or the depositor's remark. The call rests on the fitted dose curve; in most records, active means well fitted curve in the direction sought with a large enough effect; inconclusive means small, poorly fitted or top-dose-only effect, or another doubt; inactive means no such curve, though single readings can be large; an effect the other way counts as inactive or inconclusive.
SMILES,Epigenetic reg,Glioma ERSR ind,Vif-APOBEC3G blk,Vif-A3F inh
Cc1ccc(OCC(=O)Nc2ccccc2C(=O)OCc2cc(=O)n3c(C)csc3n2)cc1,n,n,n,n
COc1ccc(NC(=S)Nc2ncccc2C)cc1OC,n,n,n,n
CCOC(=O)C(C(=O)OCC)c1cc(Br)c2noc3c2c1C(=O)c1ccccc1-3,3.5µM,n,n,u
Nc1ncnc2c1ncn2[C@@H]1O[C@H](CNCc2ccc(OCC(=O)Nc3ccccn3)cc2)[C@@H](O)[C@H]1O,x,n,n,n
COc1cccc(Cn2nc3c4cc(F)ccc4n(Cc4ccc(F)cc4)cc-3c2=O)c1,x,n,n,u
CC[n+]1c(/C=C/N(C)c2ccccc2)oc2ccc(F)cc21,n,n,4µM,u
Oc1cc(-c2nc3ccccc3s2)cc2c1OCCN(Cc1cccn1-c1ncccn1)C2,x,n,x,x
CCOC(=O)c1ccc(-c2ccc(/C=C(\C#N)C(=O)Nc3cccc(C)c3)o2)cc1,u,n,n,u
CC(C)(C)c1ccc(Oc2nc3ccccn3c(=O)c2/C=C(\C#N)c2nc3ccccc3[nH]2)cc1,25.1µM,n,n,u
Cc1ccccc1N1C(=O)c2cccc3c(N(C)CCO)ccc(c23)C1=O,n,n,n,12.6µM
COc1ccc(NC(=S)Nc2ncccc2C)c(OC)c1,n,n,11µM,n
COC(=O)C1CCCCN1Cc1ccc2c(c1)CN(C(=O)c1csc(-c3cccs3)n1)CCO2 (centres undefined),x,n,x,x
COc1cc(N2CCCC2)c(OC)cc1/C=C(/C#N)c1ccc(F)cc1,14.1µM,n,10µM,10µM
COc1ccc(-n2c(=O)c(CCC(=O)N3CCN(c4cccc(OC)c4)CC3)nc3ccccc32)cc1,x,n,n,n
Cc1ccc(C)c(NC(=O)CSc2ncc3c(n2)-c2ccccc2N(Cc2ccccc2C)S3(=O)=O)c1,u,n,n,n
CN1CCN2c3ccccc3Cc3ccccc3C2C1 (centres undefined),n,35.5µM!,n,n
CN1CCN(Cc2cc(Cl)c3cccnc3c2OC(=O)c2cccs2)CC1,3.5µM,n,n,u
Cc1cccc(CCNC(=O)C2CCC(CNS(=O)(=O)c3ccccc3)CC2)c1 (centres undefined),n,n,n,n
CN1CCN(C2Cc3ccccc3Sc3ccc(Cl)cc32)CC1 (centres undefined),n,n,n,n
CC(=O)Nc1ccc(S(=O)(=O)Nc2nc3ccccc3nc2Sc2nncn2C)cc1,n,n,n,10µM
CN(C)c1ccc(C=C2SC(=S)N(Cc3ccco3)C2=O)cc1,x,n,u,u
Cc1cc(/C=C\c2ccc3cc(N(C)C)ccc3[n+]2C)c(C)n1-c1ccccc1,n,n,7.08µM,3.16µM
COc1ccc2[nH]cc(CCNc3ccnc(-c4ccccc4Cl)n3)c2c1,x,n,x,x
CSc1nsc(/C=C/Nc2ccc(F)cc2F)c1C#N,4µM,n,u,u
COc1cccc(/C=C2\SC(=S)N(C(C(=O)O)c3ccccc3)C2=O)c1OC (centres undefined),n,n,n,n
SMILES,Epigenetic reg,Glioma ERSR ind,Vif-APOBEC3G blk,Vif-A3F inh
COC(=O)c1sccc1NC(=S)Nc1cc(C)cc(C)c1,n,n,n,25µM
COc1ccccc1NS(=O)(=O)c1cc([N+](=O)[O-])ccc1N/N=C/c1sc(N2CCOCC2)nc1-c1ccccc1,2.82µM,n,u,u
C=CCn1cccc(C(=O)Nc2ccc(C)c(C)c2)c1=O,x,n,n,n
CCC(C)Sc1ccc(-c2nc3cc(C)ccn3c2NC2CCCCC2)cc1 (centres undefined),x,n,u,11µM
NNC(=O)c1oc2nc(-c3ccccc3)cc(-c3ccccc3)c2c1N,x,n,n,u
CCC(C)Sc1ccc(-c2nc3cnccn3c2NC2CCCCC2)cc1 (centres undefined),x,n,u,u
Cc1cccc(C)c1NC(=S)NCCc1ccc(O)c(O)c1,n,16µM,n,n
O=C(Nc1ccccc1)c1ccc(NCCc2ccccc2)c([N+](=O)[O-])c1,12.6µM,n,n,u
Cc1ccc2nc(N/N=C/c3ccccc3F)nc(-c3ccccc3)c2c1,n,n,n,n
COc1cc2c3nnc(-c4ccc(F)cc4)c-3cn(Cc3cccc(F)c3)c2cc1OC,7.08µM,n,7.94µM,6.31µM
CCN1CCc2c(sc(-n3cccc3)c2C(CCC(C)C)NC(=O)NCCC(=O)OC)C1 (centres undefined),n,n,n,n
COc1ccc(C=NCCc2ccc(OC)c(OC)c2)cc1OC,x,n,n,n
Cc1ccc(-n2c(N)c(C#N)c(-c3ccccc3)c(C#N)c2=O)cc1,n,n,n,n
CCN1/C(=C/c2ccc3cc(C)cc(C)c3[n+]2CC)Sc2cc(C)ccc21,15.8µM,n,u,n
COc1ccc(F)cc1-c1cc(NC(C)=O)c2ncc(-c3cccc(C(F)(F)F)c3)n2c1,x,n,n,x
S=C(NCc1ccco1)N1CCC(c2nc3ccccc3o2)CC1,n,n,n,n
Cc1ccccc1CN1c2ccccc2-c2nc(SCC(=O)NCCc3ccccc3)ncc2S1(=O)=O,22.4µM,n,n,n
CN(C)C=Nc1nonc1-c1ccccc1,n,n,n,n
CC(=O)c1ccc(NS(=O)(=O)c2cccc(S(=O)(=O)c3ccc(Cl)cc3)c2)cc1,n,n,n,n
Cc1ccc(NC(=O)N2CCc3ccccc3C2)cc1C,x,n,n,n
O=C(NCc1cc(F)cc2c1OCCO2)[C@H]1C[C@@H]1[C@H](NP(=O)(c1ccccc1)c1ccccc1)c1ccccc1,n,x,x,x
COC(=O)NC(CC(C)=O)c1cccs1 (centres undefined),n[10.1 µM],n,x,x
Cc1ccccc1CN1CCC(CNc2ncnc3onc(-c4ccc(Cl)cc4)c23)CC1,n,n,n,n
CCOC(=O)C1=CCN(S(=O)(=O)c2ccccc2Cl)C1c1cccc(C)c1 (centres undefined),x,n,n,x
CCOc1ccc(NC(=O)c2cc(=O)c3ccc(C)c(C)c3o2)cc1,20µM,n,n,u
SMILES,Epigenetic reg,Glioma ERSR ind,Vif-APOBEC3G blk,Vif-A3F inh
NC(=S)NN=C1CSSC1,x,35.5µM,u,n
COc1ccc(C(C#N)=Cc2ccccc2OC)cc1,x,n,n,n
Cc1ccc(C)c(C(C)NC(=S)NCc2ccc(F)cc2)c1 (centres undefined),x,n,n,11µM
O=C1c2cccc3c([N+](=O)[O-])c(O)cc(c23)C(=O)N1Nc1ccccc1,n,u,u,10µM
COc1ccc(NS(=O)(=O)c2cc([N+](=O)[O-])ccc2N/N=C\c2c(C)[nH]c3ccccc23)cc1,10µM,n,n,u
NC(=O)C1CCN(c2nc3ccccc3nc2NS(=O)(=O)c2ccc(Br)cc2)CC1,x,n,n,25µM
CCc1ccc(NC(=O)Cn2cc(S(=O)(=O)c3ccc(F)cc3)c(=O)c3cc(OC)ccc32)cc1,n,n,n,n
Cc1ccc(-c2cc(-c3ccco3)c3c(N)c(C(=O)NN)oc3n2)cc1,n,n,u,11.2µM
O=C1c2ccccc2C(=O)N1Nc1ccccc1,n,n,n,n
O=[N+]([O-])c1ccc(N/N=C/C=C/c2ccco2)cc1,x,n,u,11µM
CCOC(=O)c1c(SCC(=O)Nc2nccs2)nc(C)c(C)c1C,x,n,n,n
Cc1cccc2c(=O)n3c(cc12)-c1[nH]c2ccccc2c1CC3,x,n,n,22µM
CC(C)OC(=O)c1sc2nc(-c3ccccc3)ccc2c1N,n,n,n,n
CCOC(=O)N1CCC(Nc2nc3ccccc3nc2NS(=O)(=O)c2ccc(Cl)cc2)CC1,n,n,n,32µM
